High-throughput results as filed in PubChem.
CYP2C9 act = human CYP2C9 activators, primary screen, biochemical, luminescence | activation factor at 5 µM | recombinant CYP2C9, luciferin-H conversion; stronger effect = higher value; factor 1 = untreated enzyme, 0 = blocked | 96,000 compounds, 1.4% hits | Cytochrome P450 2C9 (Homo sapiens), P11712;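 active means activation factor of 2 or more for CYP2C9 at a 5 µM dose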;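 further: 0 = sulfaphenazole-blocked wells and 1 = vehicle-only wells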
Target sequence (P11712 whole entry, looked up): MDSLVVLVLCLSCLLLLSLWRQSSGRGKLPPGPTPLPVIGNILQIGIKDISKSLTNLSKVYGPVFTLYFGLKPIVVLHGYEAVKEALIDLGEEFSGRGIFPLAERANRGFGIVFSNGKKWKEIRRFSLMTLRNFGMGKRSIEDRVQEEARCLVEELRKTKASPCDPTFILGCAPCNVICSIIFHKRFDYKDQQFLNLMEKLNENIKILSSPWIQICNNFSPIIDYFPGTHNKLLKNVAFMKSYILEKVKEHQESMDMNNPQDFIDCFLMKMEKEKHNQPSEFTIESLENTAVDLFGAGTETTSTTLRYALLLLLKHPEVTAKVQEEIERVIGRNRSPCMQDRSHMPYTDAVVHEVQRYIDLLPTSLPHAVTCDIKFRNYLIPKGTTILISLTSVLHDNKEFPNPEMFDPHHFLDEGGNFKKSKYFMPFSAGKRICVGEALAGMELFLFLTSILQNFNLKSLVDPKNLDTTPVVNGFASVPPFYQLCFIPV
CD11b adhes enh = enhancers of CD11b/CD18 adhesion to fibrinogen, primary screen, K562 cells, luminescence; Integrin beta-2 (Homo sapiens) + Integrin alpha-M (Homo sapiens), P05107+P11215; ATPlite luminescence; 93,000 compounds, 0.07% hits; activation, % at 10 µM;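 active means 10 µM primary screen giving 50% or more activity, confirmed by 40% or more on retest at that dose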
CYP2C19 act = human CYP2C19 activators, primary screen, biochemical, luminescence. Cytochrome P450 2C19 (Homo sapiens), P33261. recombinant CYP2C19, luciferin-H EGE luminescence; stronger effect = higher value; 0 = fully inhibited enzyme, 1 = untreated enzyme. activation factor at 5 µM. 96,000 tested, under 10 active;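 active means activation factor of at least 2 at 5 µM in the primary screen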;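 further: 0 = wells with 2.5 mM tranylcypromine and 1 = vehicle-only wells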
Mac1 fbg inh = inhibitors of CD11b/CD18 adhesion to fibrinogen, primary screen, K562 cells, luminescence; inhibition, % at 10 µM; AID 1497, 2009; Integrin beta-2 (Homo sapiens) + Integrin alpha-M (Homo sapiens), P05107+P11215; ATPlite luminescence; Mn2+ added to activate the integrin; 93,000 compounds, 0.54% hits;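 active means primary inhibition of 50% or more at 10 µM, then 40% or more on retest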
CYP2C9 inhib = blockers of cytochrome P450 2C9 activity – biochemical, luminescence, ADME assay, primary screen. P11712. CYP2C9 Supersomes, luciferin-H conversion. inhibition, % at 5 µM. 96,000 compounds, 20% hits;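 active means blocking of liver enzyme CYP2C9 beyond about 50% at 5 µM, limit read from the data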
CYP2C19 inh = blockers of cytochrome P450 2C19 activity – biochemical, luminescence, ADME assay, primary screen; CYP2C19 Supersomes, luciferin-H EGE luminescence, 30 min; P33261; AID 778, 2007; 96,000 compounds, 21% hits; inhibition, % at 5 µM;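 active means CYP2C19 inhibition above a set limit at 5 µM in the primary screen, cut at about 50% in these data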;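 further: plate controls were negative control wells for no effect and 2.5 mM tranylcypromine positive control for full effect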
An asterisk follows results filed as active; nt = no result shown. An excerpt weighted towards active compounds, which were near 28% of everything screened.

SMILES	CYP2C9 act	CD11b adhes enh	CYP2C19 act	Mac1 fbg inh	CYP2C9 inhib	CYP2C19 inh
O=C(NC1CCCCC1)C(c1cccs1)N(Cc1cccs1)C(=O)c1ccco1 (stereo unspecified)	0.5	-1	0.4	-8	53*	55*
Cc1cc(N2CCCCC2)n2ncc(-c3ccc(Cl)cc3)c2n1	0.4	-2	0.7	13	57*	29
CCOC(=O)N1CCN(C(=O)c2ccc3c(=O)n(CCC4=CCCCC4)c(=S)[nH]c3c2)CC1	1	-3	1	-4	0	4
Cc1cc(Oc2ccccc2)nc(SCC(=O)Nc2ccc(Cl)c(Cl)c2)n1	0.4	-6	0.4	33	65*	56*
O=C(Nc1ccccc1)c1cc(S(=O)(=O)N2CCOCC2)cs1	0.5	0	0.7	7	47	31
COc1ccc(/C=C(/C#N)C(=O)Nc2ccccc2C)cc1C(=O)O	nt	-2	nt	8	nt	nt
CCCCCc1nc2c(C#N)c(-c3ccc(Cl)cc3)ccn2n1	0.4	nt	0.9	nt	58*	12
Cc1ccccc1Cn1nc(C)c(NC(=O)c2noc3c2CCCC3)c1C	0.4	-3	0.8	-6	58*	23
COc1ccc(C2CC(=O)c3cnc(NC(=O)c4cc(OC)cc(OC)c4)nc3C2)cc1 (stereo unspecified)	0.3	0	0.2	-24	69*	83*
CC(C)CC(=O)c1c[nH]c(C(=O)NCCCn2ccnc2)c1	0.2	8	0.6	4	82*	41
COc1ccc(-c2nc(N)n(C(=O)Cc3ccccc3)n2)cc1	0.9	-1	0.9	5	11	10
CCC(CC)NC(=O)COC(=O)c1ccc(OCC(=O)Nc2ccccc2OC)c(OC)c1	0.6	-2	0.3	3	44	71*
O=S(=O)(Nc1cccnc1)c1ccc(Cl)c(C(F)(F)F)c1	0.4	1	0.3	16	57*	72*
CC(=O)OC1CCC2(C)C(COc3ccc4ccc(=O)oc4c3)C(C)(O)CCC2C1(C)C (stereo unspecified)	0.5	2	0.8	10	53*	21
COc1cccc(Nc2nc(CN3CCOCC3)nc3sc4c(c23)CCCC4)c1	nt	2	nt	9	nt	nt
Cc1c(NC(=O)c2cc(CC(C)C)on2)c(=O)n(-c2ccccc2)n1C	0.9	-3	0.9	3	14	6
Cc1c(NC(=O)COc2ncnc3c(Cl)cc(Cl)cc23)c(=O)n(-c2ccccc2)n1C	1	1	0.9	-8	-1	10
Cc1cc(NC(=O)c2cccc(S(=O)(=O)N3CCCCCC3)c2)no1	0.7	-2	0.8	-28	27	15
C/C(CCc1ccc2c(c1)OCO2)=N\N=C1\NC(=O)CC(C(=O)Nc2ccc(Cl)cc2)S1 (stereo unspecified)	0.2	nt	0.7	nt	75*	30
O=S(=O)(NCC1CCCO1)c1cc(Cl)ccc1Cl (stereo unspecified)	1.4	2	0.3	-22	-38	66*
Cc1cc(C)c(C#N)c(SCC(=O)N2CCCCC2)n1	1.4	2	0.5	-22	-36	54*
Cc1ccc(OCCn2c(C3CC(=O)N(Cc4ccccc4)C3)nc3ccccc32)cc1 (stereo unspecified)	0.2	-7	0.7	11	84*	33
CC(C)c1ccc(S(=O)(=O)N2CCN(CCC(=O)Nc3ccc(N(C)C)cc3)CC2)cc1	0.5	6	0.8	-38	48	24
O=C(CN(C1CCCCC1)S(=O)(=O)c1ccc(Cl)cc1)NCc1ccncc1	0.2	-2	0.1	-4	82*	94*
COC(=O)c1cc2c(cc1Cl)SC(=NCCCN1CCOCC1)NS2(=O)=O	1.8	7	0.7	-9	-80	29
SMILES	CYP2C9 act	CD11b adhes enh	CYP2C19 act	Mac1 fbg inh	CYP2C9 inhib	CYP2C19 inh
COCCn1c(SCC(=O)N2CCc3ccccc3C2)nc2ccccc2c1=O	nt	-2	nt	8	nt	nt
COCCn1c(SCc2nc3ccccc3s2)nc2ccccc21	0.1	-3	0	-22	86*	100*
CCN(CCNC(=O)C1CCN(S(=O)(=O)c2cccc3nsnc23)CC1)c1ccccc1	1	nt	0.9	nt	-3	13
CCOc1ccc(OCC)c(NS(=O)(=O)c2ccc3c(c2)CCN3C(=O)C2CCC2)c1	0.2	1	0.7	-2	79*	33
CCn1c(C(=O)N2CCc3ccccc3C2)cc2sccc21	1.1	-8	0.4	5	-13	63*
Cc1ccc(C)c(-c2nnc(OCC(=O)Nc3cc(C)on3)c3ccccc23)c1	0.1	-3	0.2	-3	95*	76*
Cc1cccc(C)c1NC(=O)CSc1nnc(Cn2nnc(-c3ccccc3)n2)n1-c1ccccc1	0.1	0	0.3	-3	92*	74*
Cc1ccc(Cl)cc1N1CCN(C(=O)c2cc3c(=O)n(C)c4ccccc4c3n2C)CC1	0	-7	0.2	86*	98*	77*
COc1ccc(-c2cc3ccccc3n2CC(O)CN2CCN(CCO)CC2)cc1 (stereo unspecified)	0.9	-5	0.9	-16	10	12
CCOc1ccc(OCCOc2cccc(C(F)(F)F)c2)cc1	1.5	0	0.7	3	-47	26
O=C(Nc1nc(=S)ss1)c1c(F)cccc1F	0.2	nt	1	nt	80*	-2
O=C(NC1CCCC1)c1sc(=S)n2c1[nH]c(=O)c1ccccc12	0.1	-8	0.7	95*	93*	28
COC(=O)c1cc(NS(=O)(=O)c2ccc(NC(C)=O)cc2)cc(C(=O)OC)c1	0.6	nt	0.5	nt	38	53*
O=C(Nc1cccnc1)c1ccc2snnc2c1	1.1	nt	0.9	nt	-9	8
CC(C)(C)OC(=O)N1CCC(C(=O)N2CCC[C@H]2C(=O)O)CC1	1	-3	1	-4	-2	-2
COC(=O)C1CCN(c2cc(=O)n(-c3ccc(OC)cc3)c(=O)[nH]2)CC1	1.3	-2	1.2	-41	-26	-23
CC(=O)Nc1ccccc1N(C)S(=O)(=O)c1ccc(C)cc1	0.6	5	0.7	9	38	28
CS(=O)CSc1nc2c(cc1C#N)CCCC2 (stereo unspecified)	0.9	5	0.9	26	5	12
CCCc1nc2sc3ccccc3c(=O)c2c(=O)n1Cc1ccco1	1	-2	1.1	5	-2	-7
O=C(Nc1ccccc1N(C(=O)c1ccco1)S(=O)(=O)c1cccs1)c1ccco1	0.3	-5	0.7	13	75*	29
CC(C)COc1ccc(/C=C2/Sc3ccccc3C2=O)cc1	0.7	nt	0.7	nt	31	30
